# Compound activity deposited in PubChem BioAssay by several laboratories.
# UHRF1 MBD2 ctr – blocks human UHRF1 binding to methylated DNA. Q96T88. UHRF1 binding to methylated oligo, TR-FRET. inhibition, % at 4.4 µM. actives 0.75% (n = 370,000); in the data active = inhibition above about 21%;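 note: UHRF1 SRA domain binding a hemimethylated CpG hairpin DNA probe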
# MBD2 inh – blocks human MBD2 binding to methylated DNA; Q9UBB5; TR-FRET, MBD2 binding to methylated oligonucleotide; inhibition, % at 4.4 µM; actives 0.31% (n = 370,000); in the data active = inhibition above about 13%
# Neddylation inh – blocks human cullin neddylation | TR-FRET cullin neddylation, biochemical | calls only at 25 µM | actives 0.58% (n = 360,000); in the data active = inhibition above about 36%
# UBC13 polyUb – inhibitors of human UBC13 polyubiquitin chain formation; AID 485273; inhibition, % at 20 µM; P61088; TR-FRET; actives 0.47% (n = 330,000); in the data active = inhibition above about 45%, passing the limit was not always enough
# Neddyl conf – cullin neddylation inhibition, confirmation; actives 13% (n = 1,800); shares compounds with Neddylation inh; calls only at 25 µM; TR-FRET cullin neddylation biochemical assay; in the data active = inhibition above about 40%;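 note: neddylation substrate is the cullin 1 ring ligase complex with SKP2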
# Calls only; i = inactive; nt = no result shown; + = active, no number. Most compounds without a hit are left out; they make up all but 1.8% or so of the library.
SMILES,UHRF1 MBD2 ctr,MBD2 inh,Neddylation inh,UBC13 polyUb,Neddyl conf
COc1ccc(-c2cc3ccc(OCc4nn[nH]n4)cc3oc2=O)cc1OC,i,i,+,i,+
Cn1ccc2c(-c3cncc4ccccc34)cc3c(c21)C1CCC3O1 (centres undefined),i,i,+,nt,+
Cn1c(=O)c2c(nc(N3CCOCC3)n2CCCNC2=NCCCCC2)n(C)c1=O,i,i,i,i,nt
O=[N+]([O-])c1ccc(NC(=S)NCc2ccncc2)cc1,i,i,i,i,nt
COC(=O)CSc1nnc(-c2ccco2)n1-c1ccc(C)cc1,i,i,i,i,nt
O=C(c1coc(=O)c(Br)c1)N1CCCc2ccccc21,i,i,+,i,nt
Cc1ccc(-c2c(C(=O)N/N=C/c3ccc(OC(C)C)cc3)nnn2-c2nonc2N)cc1,i,i,+,i,i
CC(=O)Nc1ccc(C(=O)COC(=O)CCN2C(=O)C3CC=CCC3C2=O)cc1 (centres undefined),i,i,+,i,i
O=C(N[C@@H](Cc1ccccc1)C(=O)OCc1ccccc1)c1nc[nH]c1C(=O)N1CCNCC1,i,i,i,i,nt
Cc1cc(Br)cc2c1NC(=O)C2(c1c(C)n(C)n(-c2ccccc2)c1=O)c1c(C)n(C)n(-c2ccccc2)c1=O,i,i,i,i,nt
COc1cc(C(c2c(C)[nH][nH]c2=O)c2c(C)[nH][nH]c2=O)cc(Cl)c1O,i,i,i,i,nt
c1nc(NC2CCCCC2)c2[nH]cnc2n1,i,i,i,i,nt
CC(=O)Nc1cccc(NS(=O)(=O)c2cn(C)c(=O)n(C)c2=O)c1,i,i,i,i,nt
Cc1ccccc1-c1cc2nc(C)c(Cl)c(=O)n2[nH]1,i,i,+,i,i
COCc1c(C(=O)N/N=C(/C)c2cccs2)nnn1-c1nonc1N,i,i,+,i,i
CC(=O)c1ccc2c(c1)c(C#N)c1ccccc1[n+]2[O-],i,i,+,i,+
COc1ccccc1CNc1ncnc2c1cnn2-c1ccccc1,i,i,i,i,nt
CCc1cc(-c2ccc3c(c2)COc2c4ccccc4nn2-3)on1,i,i,+,i,i
FC(F)(F)c1cccc(-c2cc3nc(NC4CCCCC4)ccn3n2)c1,i,i,nt,nt,nt
O=C(Nc1ccc2nsnc2c1)N1CCCCC1,i,i,+,i,i
O=C(Cc1ccc(S(=O)(=O)N2CCOCC2)s1)NCC(=O)Nc1ccccc1Br,i,i,i,i,nt
Cc1csc(N2CCN(c3cc4c(cc3Cl)nc(-c3ccncc3)n4CCCN3CCCC3)CC2)n1,i,i,+,i,i
Cc1ccc(-n2nc3c(c2NC(=O)CC(C)C)CS(=O)C3)cc1 (centres undefined),i,i,i,i,nt
Cc1cccn2c(=O)c(C(=O)NC3CCCCC3C)c(O)nc12 (centres undefined),i,i,i,i,nt
O=C(NC1(C(F)(F)F)NC(=O)N(Cc2ccccc2)C1=O)c1cccs1 (centres undefined),i,i,i,i,nt
SMILES,UHRF1 MBD2 ctr,MBD2 inh,Neddylation inh,UBC13 polyUb,Neddyl conf
CCc1c(C(=O)N/N=C/c2ccc(OCc3ccc(F)cc3)c(OC)c2)nnn1-c1nonc1N,i,i,+,i,i
Cc1ccc(C(=O)C2CCN(CC(=O)N3CCOCC3)CC2)cc1,i,i,nt,nt,nt
Cc1ccccc1Nc1nc(-c2sc(NC(=O)c3cccc(Cl)c3)nc2C)cs1,nt,nt,nt,i,nt
COc1cc2c(C#CCO)c(-c3ccc(C#N)cc3)oc(=O)c2cc1OC,i,i,+,i,+
CCN(CC)C1=N/C(=C\c2ccc(OC)cc2)C(=O)N1c1ccccc1,i,i,+,i,i
COc1ccc(CSCC(=O)N/N=C/c2ccccc2O)cc1,i,i,+,i,i
CCc1cc2c3c(c(=O)oc2cc1OCC(=O)OC)CCCC3,i,i,+,i,i
CCC1OC23CCCCC2C(C#N)(C(=N)O3)C1(C#N)C#N (centres undefined),i,i,nt,i,nt
CCOc1ccc(NC(=S)N2CCN(c3ccc(N4CCOCC4)nn3)CC2)cc1,i,i,+,i,i
Cc1nc2c(C#N)cnn2c2c1CCN(Cc1ccccc1)N2C,i,i,i,i,nt
CCc1sc(C(C2C(=O)CC(C)(C)CC2=O)C2C(=O)CC(C)(C)CC2=O)cc1[N+](=O)[O-],i,i,i,i,nt
CN(CC(=O)Nc1cccc(F)c1)CC(=O)Nc1cccc2ccccc12,i,i,i,i,nt
CCOC(=O)c1c(C)[nH]c(C(=O)OCC(=O)NCc2ccccc2)c1C,i,i,i,i,nt
CCCNC(=O)c1oc2ccc3c(c2c1C)C=CC(C)(C)O3,i,i,+,i,i
COCCN1Cc2cccc(C(=O)Nc3cc(OC)ccc3OC)c2C1=O,i,i,i,i,nt
c1ccc(CSC2=NNC(c3ccccn3)S2)cc1 (centres undefined),i,i,+,i,nt
CCCc1nc2c3ccccc3ccn2c1Cc1ccccc1OC,i,i,nt,nt,nt
CCCc1c(C(=O)N/N=C/c2ccc3c(c2)OCO3)nnn1-c1nonc1N,i,i,+,nt,i
CCOC(=O)C1=C(COC(=O)c2cccc(Br)c2)NC(=O)NC1C (centres undefined),i,i,i,i,nt
CN(C)CCCNc1ncnc2oc(-c3ccccc3)c(-c3ccccc3)c12,i,i,+,i,i
Cc1c(OCc2nn[nH]n2)ccc2c3c(c(=O)oc12)CCC(C)C3 (centres undefined),i,i,+,i,i
CS(=O)(=O)c1cccc(-c2nnc(NC(=O)c3ccc(S(=O)(=O)N4CCCC4)cc3)o2)c1,i,i,i,i,nt
Cn1ccnc1SCCC#N,i,i,i,i,nt
COc1ccc(OC)c(NC(=O)C2(C)CCN2C(=O)CCC2CCCC2)c1 (centres undefined),i,i,i,nt,nt
Nc1c(Cl)cc(Cl)cc1C(=O)OCC(=O)N1CCCC1=O,nt,nt,+,i,i
SMILES,UHRF1 MBD2 ctr,MBD2 inh,Neddylation inh,UBC13 polyUb,Neddyl conf
CCOc1cc(C2NC(=O)c3ccccc3O2)ccc1OC (centres undefined),i,i,+,i,i
Cc1ccn2c(=O)c(C(=O)NCCCN3CCCC3=O)c(O)nc2c1,i,i,+,i,+
CON1C(=O)CN(C(C)=O)C1c1ccc(Cl)cc1Cl (centres undefined),i,i,i,nt,nt
O=C(NC12CC3CC(CC(C3)C1)C2)c1ccc(-c2ccc(Cl)cc2)o1,i,i,i,i,nt
O=C(NCc1ccc2c(c1)OCO2)c1ccc(CS(=O)(=O)c2cccc(C(F)(F)F)c2)o1,i,i,i,i,nt
CC(C)CC(=O)Nc1nc2c(c(=O)[nH]1)CCCC2,i,i,i,i,nt
C/C(=N/NC(=O)c1cc2ccccc2cc1O)c1ccco1,i,i,i,i,nt
CCOC(=O)c1ccc(-c2ccc(/C=N/NC(=O)CN(c3ccccc3Cl)S(C)(=O)=O)o2)cc1,i,i,+,i,i
COc1cccc(/C=C/C(=O)NCc2cn3cc(Cl)ccc3n2)c1OC,i,i,+,i,i
Cc1nn(-c2ccccc2)c2c1P(=O)(O)/C(=C1\N(C)c3ccccc3C1(C)C)C=N2,i,i,+,i,i
O=[N+]([O-])c1ccc(SCCO)nc1SCCO,i,i,i,i,nt
CCCCCCCCN1C(=O)[C@@H](CC(=O)NCCc2ccccc2OC)C[C@@]2(C(=O)OC)C1=C[C@H](C1CCCC1)O[C@@H]2C,i,i,nt,nt,nt
O=C(C[C@@H]1C/C=C\C[C@@H](Cc2ccc(F)cc2)C(=O)OC[C@@H]2CCCN2C1=O)N[C@H](CO)Cc1ccccc1,i,i,i,i,nt
